The results in this text go back to PubChem BioAssay (EPA / NIEHS).

One may read the AC50 as the concentration giving half of the maximal activity seen.

The nature of assay [1]: TOX21_p53_BLA_p4_viability: Viability Assessment in the Tox21 HCT-116 p53 Agonism Beta-lactamase Assay, Phase 4 (AID 2283597).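 Further: hits lower the luminescence signal meaning cytotoxicity.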 The procedure, abridged:
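Cells plated, 5 h pre-incubation; DMSO compounds pinned (217-fold dilution); 16 h, 37C/5% CO2; CCF4-AM 2 h RT; CellTiter-Glo 30 min RT; luminescence read.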

Assay [2] has as its target Cellular tumor antigen p53 (Homo sapiens) (UniProt P04637). Nature of the assay: TOX21_p53_BLA_p5_ratio: Tox21 HCT-116 p53 Agonism Beta-lactamase Assay, Ratio, Phase 5 (AID 2283599). The gist of the method:
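HCT-116 cells carrying a p53-inducible beta-lactamase reporter were seeded at 4000 cells/well and dosed after 5 h with compound in DMSO (217-fold dilution). After 16 h at 37C, CCF4-AM substrate was added for 2 h, and the 460/530 nm emission ratio was scored as gain-of-signal versus DMSO.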

Assay [3] in a line: TOX21_p53_BLA_p5_viability: Viability Assessment in the Tox21 HCT-116 p53 Agonism Beta-lactamase Assay, Phase 5 (AID 2283600). The procedure, abridged: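 4000 cells/well; 5 h pre-incubation; DMSO compounds pin-transferred, 217-fold dilution; 16 h, 37C/5% CO2; CCF4-AM 2 h RT; CellTiter-Glo 30 min RT; luminescence.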
The target of assay [4] is Cellular tumor antigen p53 (Homo sapiens) (UniProt P04637). Nature of the assay: TOX21_p53_BLA_p4_ratio: Tox21 HCT-116 p53 Agonism Beta-lactamase Assay, Ratio, Phase 4 (AID 2283601). The procedure, abridged:
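HCT116 cells carrying an inducible beta-lactamase reporter were plated at 4000 cells/well, rested 5 h, then exposed to compounds in DMSO (217-fold dilution) for 16 h at 37C. CCF4-AM substrate was loaded 2 h at room temperature; 460/530 nm emission ratio scored gain-of-signal versus DMSO.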

The structures appear in SMILES notation. Where “and” joins values, the source holds several entries; their conditions need not be identical. Identical values can stand only once. Inconclusive results are not listed. A structure can be active in one record and inactive in another. Calls of active or inactive are those of the source. How the source made its calls: active means hit-call score of the fitted dose curve at least 0.9, where 1 is the maximum; inconclusive means response in the unintended direction; inactive means score below 0.9.

Sequence of Cellular tumor antigen p53 (Homo sapiens) (P04637 whole entry, looked up): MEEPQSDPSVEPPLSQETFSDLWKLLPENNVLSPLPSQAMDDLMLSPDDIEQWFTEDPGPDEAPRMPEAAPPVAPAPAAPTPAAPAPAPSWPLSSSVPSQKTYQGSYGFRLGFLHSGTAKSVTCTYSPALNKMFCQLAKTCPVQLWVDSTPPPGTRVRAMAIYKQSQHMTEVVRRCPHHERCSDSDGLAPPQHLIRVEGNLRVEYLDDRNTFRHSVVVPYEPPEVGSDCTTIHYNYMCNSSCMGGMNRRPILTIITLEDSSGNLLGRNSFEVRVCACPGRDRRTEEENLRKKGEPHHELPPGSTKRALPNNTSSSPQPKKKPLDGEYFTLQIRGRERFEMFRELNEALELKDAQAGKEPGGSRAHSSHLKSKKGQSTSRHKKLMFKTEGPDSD

As to `c1ccc(-c2cccc(-c3ccccc3)c2)cc1`, the compound was called inactive in assay [1], in assay [2], in assay [3] and in assay [4].
Take `O=C(O)CC(O)(CC(=O)O)C(=O)O`: the compound was called inactive in assay [1], in assay [2], in assay [3] and in assay [4].
As for `C=CC(=O)OCC(COC(=O)C=C)(COC(=O)C=C)COC(=O)C=C`, the figures for the AC50 in assay [1], in assay [3] and in assay [4] were 13.3 µM (active), 21.3 µM (active) and 46.1 µM (active), respectively. Besides, in assay [2], the result was inactive.
`C=C(C)C(=O)OCC(CC)CCCC` (configuration not stated): the compound was called inactive in assay [1], in assay [2], in assay [3] and in assay [4].
Consider `ClCCCCl`, for which the call in assay [1], in assay [2] and in assay [3] was inactive.
`Clc1ccc(C(Cl)(Cl)Cl)cn1`: the outcome in assay [1], in assay [2] and in assay [3] was inactive.
Regarding `CC(C)(C1CCC(O)CC1)C1CCC(O)CC1` (configuration not stated), the outcome in assay [1] and in assay [2] was inactive.
As to `CCC[CH2][Sn]([CH2]CCC)([CH2]CCC)[CH2]CCC`, the AC50 in assay [1] is 42.2 µM (active); in assay [2], 44.3 µM (active); in assay [3], 41 µM (active); in assay [4], 68.7 µM (active).
`CC(C)[N+](=O)[O-]`: the compound was classed as inactive in assay [1], in assay [2], in assay [3] and in assay [4].
In the case of `CCC[CH2][Sn]([Cl])([Cl])[CH2]CCC`, the AC50 was 2.06 µM (active) and 3.45 µM (active) in assay [1]; 15 µM (active) and 20.4 µM (active) in assay [2]; 2.75 µM (active) and 2.86 µM (active) in assay [3]; 3.21 µM (active) and 13.9 µM (active) in assay [4].
As for `BrCCCCBr`, in assay [1], the compound was called inactive.
On to `N#CS`, for which the outcome in assay [1], in assay [2], in assay [3] and in assay [4] was inactive.
On to `CCCCCCCCCCCCBr`, for which the compound was called inactive in assay [1], in assay [2], in assay [3] and in assay [4].
Consider `Cc1cc(-c2cc(C)c(N)c(C)c2)cc(C)c1N`, for which the compound was classed as inactive in assay [1], in assay [2], in assay [3] and in assay [4].
As to `Nc1ccc(-c2ccccc2)cc1`, the compound was called inactive in assay [1], in assay [2], in assay [3] and in assay [4].
Take `O=C(Nc1ccc(Br)cc1)c1cc(Br)cc(Br)c1O`: the AC50 in assay [1] was 1.33 µM (active) and 417 nM (active) and 2.76 µM (active); in assay [2], 1.11 µM (active) and 782 nM (active) and 7.78 µM (active); in assay [3] it was 9.14 µM (active); in assay [4] it was 1.11 µM (active) and 589 nM (active). In addition, the result in assay [3] and in assay [4] was inactive.
With `Cc1cc(C(C)(C)c2ccc(O)c(C)c2)ccc1O`, the outcome in assay [1], in assay [2] and in assay [3] was inactive. The concentration at half-maximal activity (AC50) in assay [4] was 41.9 µM (active).
Regarding `CC(=O)CN(CC(C)=O)N=O`, the result in assay [1] was inactive.
`O=C(Cc1ccccc1)OCCc1ccccc1`: the compound was classed as inactive in assay [1], in assay [2] and in assay [3].
Regarding `COc1ccc(N)cc1`, the compound was called inactive in assay [1], in assay [2], in assay [3] and in assay [4].
With `O=C(O)COc1ccc(Cl)cc1`, the result in assay [1] and in assay [2] was inactive.
Regarding `O=C(NC(=O)c1c(F)cccc1F)Nc1cc(Cl)c(F)c(Cl)c1F`, the call in assay [1], in assay [2], in assay [3] and in assay [4] was inactive.
Regarding `Cc1c([N+](=O)[O-])c(C)c([N+](=O)[O-])c(C(C)(C)C)c1[N+](=O)[O-]`, in assay [1], the AC50 is 42.5 µM (active). Also, the outcome in assay [2], in assay [3] and in assay [4] was inactive.
For the compound `CCC(C)(C#N)N=NC(C)(C#N)CC` (configuration not stated), the compound was classed as inactive in assay [1], in assay [2] and in assay [3].
On to `O=S1(=O)OC(c2cc(Br)c(O)c(Br)c2)(c2cc(Br)c(O)c(Br)c2)c2ccccc21`, for which the AC50 in assay [1] was 52.4 µM (active). Also, the outcome in assay [2], in assay [3] and in assay [4] was inactive.
Regarding `Cc1cc(Cl)ccc1OCCCC(=O)O`, the call in assay [1], in assay [2], in assay [3] and in assay [4] was inactive.
`C[CH2][Hg][S]c1ccccc1C(=O)O`: the AC50 in assay [1] is 41.7 µM (active) and 5.78 µM (active); in assay [2], 350 nM (active) and 3 µM (active); in assay [3], 46.1 µM (active) and 7.05 µM (active); in assay [4], 46.1 µM (active) and 34.6 µM (active).
On to `CNC(=O)O/N=C/C(C)(C)S(C)(=O)=O`, for which the outcome in assay [2] and in assay [3] was inactive.
Regarding `CCCSP(=S)(OCC)Oc1ccc(SC)cc1` (configuration not stated), the compound was classed as inactive in assay [1], in assay [2] and in assay [4].
As for `Brc1ccc(Br)cc1`, the compound was called inactive in assay [1], in assay [2], in assay [3] and in assay [4].
Regarding `CN(C)c1ccc(N=O)cc1`, the AC50 in assay [1] was 70.4 µM (active) and 69.5 µM (active); in assay [2], 83.8 µM (active) and 86.6 µM (active); in assay [3] it was 74.2 µM (active) and 79.4 µM (active); in assay [4], 86.9 µM (active). Also, the outcome in assay [4] was inactive.
For the compound `COC(=O)Nc1cccc(OC(=O)Nc2cccc(C)c2)c1`, the call in assay [1] and in assay [3] was inactive.
Regarding `CC(C)=CC1C(C(=O)OCc2cccc(Oc3ccccc3)c2)C1(C)C` (configuration not stated), the outcome in assay [1], in assay [3] and in assay [4] was inactive.
Regarding `CCN(N=O)C(N)=O`, the call in assay [1], in assay [3] and in assay [4] was inactive.
Consider `O=C(O)c1cc(I)cc(I)c1I`, for which the call in assay [1], in assay [3] and in assay [4] was inactive.
`CCNc1nc(NCC)nc(SC)n1`: the outcome in assay [2] and in assay [3] was inactive.
With `CCCCCCCCCCCCCl`, the outcome in assay [1], in assay [3] and in assay [4] was inactive.
Consider `C=CCN=C=S`, for which the result in assay [1], in assay [2], in assay [3] and in assay [4] was inactive.
As to `N#CCCC(Br)(C#N)CBr` (configuration not stated), the compound was called inactive in assay [1] and in assay [4].
For `O=[N+]([O-])c1ccc(Cl)c([N+](=O)[O-])c1`, the AC50 was 71.9 µM (active) and 42.9 µM (active) in assay [1]; 32.3 µM (active) and 74.9 µM (active) in assay [2]; 44 µM (active) and 44.4 µM (active) in assay [3]; 22.7 µM (active) in assay [4]. Also, the outcome in assay [4] was inactive.
